Compound activity: PubChem BioAssay, National Center for Advancing Translational Sciences (NCATS)
SNCA expr inhib: SNCA gene expression inhibition. HEK-293 SNCA-luciferase knock-in, luminescence, 24 h. 140,000 tested, 0.17% active. Potency, µM (doses to about 57.2 µM), inactives show at the highest dose activity change, negative = inhibition, hits mostly inhibitors. AID 1671194;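 further: plate controls were DMSO cells for no effect and cell-free wells for full effect; nearly all actives have a fitted effect of over 45% in size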
3T3 cytotox: NIH 3T3 cell cytotoxicity. NIH 3T3 viability, CellTiter-Glo ATP luminescence, 48-72 h. Potency, µM (doses to about 96.7 µM), for inactives: at the highest dose activity change, negative = cytotoxicity, hits mostly inhibitors. 94,000 tested, 4.3% active. AID 1345082; further: nearly all actives have a fitted effect of over 55% in size
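Luminescent ATP readout (CellTiter-Glo, 10 min RT) after 48 or 72 hr compound exposure of NIH 3T3 cells seeded at 400 cells/well in 1536-well format; quantitative HTS.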
SNCA viab count: cell viability loss counter-screen. Potency, µM (top dose mostly 57.1 µM), inactives show at the top dose activity change, negative = cytotoxicity, usual class: cytotoxic. HEK-293-SNCA-luc viability, GF-AFC fluorescence, 24 h. 150,000 tested, 0.12% active;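 further: 0% = DMSO-treated cells and -100% = medium-only wells without cells; nearly all actives have a fitted effect of over 30% in size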
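Cytotoxicity counterscreen: after 24 h compound treatment of genome-edited SNCA-luciferase HEK-293 cells, live-cell protease substrate GF-AFC read by fluorescence after 30 min; activity scaled between DMSO (0%) and medium-only (-100%), curves Hill-fitted.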
NPR1 antag: antagonists of human natriuretic peptide receptor Npr1. 76,000 tested, 1.6% active. HEK293 hNpr1 GloSensor cGMP, ANP-stimulated luminescence. P16066. Potency, µM (highest dose often 46.3 µM), for the others: top-dose activity change, negative = inhibition, most hits filed as inhibitors; calls by dose curve; further: nearly all actives have a fitted effect of over 60% in size
Target sequence (P16066 whole entry, looked up): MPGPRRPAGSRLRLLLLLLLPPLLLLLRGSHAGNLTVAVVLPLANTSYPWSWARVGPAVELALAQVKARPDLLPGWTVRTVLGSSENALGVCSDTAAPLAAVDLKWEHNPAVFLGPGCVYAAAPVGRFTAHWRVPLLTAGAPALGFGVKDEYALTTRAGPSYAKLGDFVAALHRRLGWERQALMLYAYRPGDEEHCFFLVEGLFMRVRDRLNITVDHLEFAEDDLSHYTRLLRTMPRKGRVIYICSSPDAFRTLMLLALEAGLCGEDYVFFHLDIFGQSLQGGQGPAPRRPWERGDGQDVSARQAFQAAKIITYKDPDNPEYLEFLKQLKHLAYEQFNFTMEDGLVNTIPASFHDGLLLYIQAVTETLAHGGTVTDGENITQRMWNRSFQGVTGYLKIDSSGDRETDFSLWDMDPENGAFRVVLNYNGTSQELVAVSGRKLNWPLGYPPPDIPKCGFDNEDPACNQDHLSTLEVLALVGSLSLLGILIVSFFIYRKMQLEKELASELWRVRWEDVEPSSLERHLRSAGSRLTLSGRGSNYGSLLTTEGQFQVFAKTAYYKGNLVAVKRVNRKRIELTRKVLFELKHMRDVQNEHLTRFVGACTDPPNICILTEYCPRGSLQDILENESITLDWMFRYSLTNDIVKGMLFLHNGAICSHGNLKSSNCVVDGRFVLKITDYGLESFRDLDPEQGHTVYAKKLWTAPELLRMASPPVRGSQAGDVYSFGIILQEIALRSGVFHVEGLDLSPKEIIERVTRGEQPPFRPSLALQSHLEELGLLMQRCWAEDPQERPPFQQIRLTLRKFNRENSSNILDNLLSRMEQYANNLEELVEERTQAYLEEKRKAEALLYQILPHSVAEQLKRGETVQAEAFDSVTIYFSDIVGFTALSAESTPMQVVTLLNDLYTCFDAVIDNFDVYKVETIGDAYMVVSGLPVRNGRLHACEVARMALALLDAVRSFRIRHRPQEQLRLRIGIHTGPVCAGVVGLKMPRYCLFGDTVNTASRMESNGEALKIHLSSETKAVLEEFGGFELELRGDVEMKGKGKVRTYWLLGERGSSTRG
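Compound pre-incubated 30 min at room temperature on GloSensor-loaded HEK293 cells stably carrying hNpr1 and the pGS-40F cGMP biosensor. Stimulation uses hNppA at 0.1 nM final; luminescence is taken at baseline and 20 min post-agonist.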
HEK cytotox: cytotoxic compounds in HEK 293 cells | AID 1345083 | 94,000 tested, 6.6% active | Potency, µM (doses to about 115 µM), for the others: at the highest dose activity change, negative = cytotoxicity, usual class: inhibitors | HEK 293 viability, ATP luminescence (CellTiter-Glo), 48-72 h; further: nearly all actives have a fitted effect of over 60% in size
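ATP-coupled CellTiter-Glo luminescence served as viability read-out, recorded 10 min after reagent addition at room temperature. HEK 293 cells, 250 cells/well, had been incubated with pintool-transferred compound for 48 or 72 hr at 37 degree Celsius.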
FLuc inh: Photinus pyralis luciferase inhibition; purified P. pyralis luciferase, luminescence, biochemical; 76,000 tested, 2.5% active; Potency, µM (series often up to 115 µM), hits mostly inhibitors; further: nearly all actives have a fitted effect of over 65% in size
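Luminescence read by CCD imager after adding enzyme (10nM final) to wells holding compound, titrated in qHTS. Substrates 10uM each D-luciferin and ATP; buffer 50mM Tris acetate pH 7.5, 10mM Mg acetate, Tween-20, BSA.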
* marks the source's active call; other numbers are inactive results; i = inactive; ? = inconclusive; / = not tested or not shown; ! = not confirmed by another sample; [ ] = another dose, or the depositor's remark. Compounds with a hit are over-represented: about 7.4% of the library has one in this group of screens. Unless noted, the call rests on the fitted dose curve; in most records, active means well fitted curve in the direction sought with a large enough effect; inconclusive means small, poorly fitted or top-dose-only effect, or another doubt; inactive means no such curve, though single readings can be large; an effect the other way counts as inactive or inconclusive. Unless noted, on the % scale 0 is the no-effect control and ±100 the full control effect; potency means the concentration at half of the fitted maximal effect.

SMILES	SNCA expr inhib	3T3 cytotox	SNCA viab count	NPR1 antag	HEK cytotox	FLuc inh
O=C(Nc1cc(F)ccc1Cl)c1cc2n(n1)CC(c1ccc3c(c1)OCO3)OC2 (stereo not given)	17.7%	-19.7%	8.8%	1.5%	?	?
COc1ccc(CN2C[C@@H]3C[C@H]2C(=O)Nc2ccccc2O3)cc1	-3.0%[87.6 µM]	-12.8%[138 µM]	0.7%[87.6 µM]	-1.1%[70.6 µM]	-18.9%[172 µM]	i
COc1ccc(N2CCN(C(=O)Cn3c(-c4cccc(Cl)c4)nc(C)c(CCO)c3=O)CC2)cc1	-25.4%	-13.5%	-12.5%	-13.1%	44.7µM*	i
COc1ccccc1-c1ccnc(-c2nnc(C)n2Cc2ccncc2)c1	-2.2%[87.6 µM]	56.2µM*	10.4%[87.6 µM]	-1.8%[70.6 µM]	-17.1%[172 µM]	i
COc1ccc2nc(C[C@@H]3C[C@@H](C(C)C)[C@H](CNC(=O)CC4(CC(=O)O)CCCC4)C=C3C)[nH]c2c1	-0.9%	-26.4%	-20.4%	-1.0%	-25.8%	i
CCC(CC)C(=O)N1CCC(OC2CCN(C)CC2)CC1	-7.9%	0.6%	-1.0%	-1.9%	-1.2%	i
O=c1[nH]c(C2CCCN(Cc3ccc(-c4cc(F)cc(F)c4)cc3)C2)nc2ccc(F)cc12 (stereo not given)	?	?	2.3%	-26.0%	44.7µM*!	i
COc1cc2c(cc1OC)CN(c1cc(C3CC(O)C3)ncn1)CC2 (stereo not given)	41.8%	?	3.0%	?	?	?
O=C(CN1C(=O)NC(c2ccc(Cl)cc2)C2=C1COC2=O)Nc1cc(F)ccc1F (stereo not given)	-20.7%	?	-3.5%	-17.3%	44.7µM*	i
COc1ccc(Nc2ccnc(N3CCN(C(=O)c4ccccc4OC)CC3)n2)cc1	7.8%	?	-24.8%	/	?	/
CCc1cccc(NC(=O)C2CCN(C(=O)c3nnn4c3COC(c3ccc(C)cc3)C4)CC2)c1 (stereo not given)	126.2%	22.4µM*	0.1%	-13.8%	10µM*	35.5µM*
COc1ccc(CNC(=O)C2CCCN(Cc3cccc(-c4cccc(C)c4)c3)C2)cc1 (stereo not given)	5.3%	28.2µM*	-1.3%	/	?	/
CC1=C[C@@H](CN)[C@H](C(C)C)C[C@H]1Cc1nc2ccc(C)cc2[nH]1	13.1%[87.6 µM]	39.8µM*	-21.1%[87.6 µM]	-18.4%[70.6 µM]	44.7µM*	i
FC1(F)CN[C@H](c2nc(-c3cccnc3)no2)C1	7.4%	i	-22.5%	-1.6%	3.0%	i
FC1CCN(Cc2cn(Cc3ccccc3)nc2-c2cc3ccccc3o2)CC1	7.9%	?	-27.9%	-2.9%	31.6µM*	i
COc1cccc(C(=O)N(C)C(C)c2cccs2)c1 (stereo not given)	-13.8%[87.6 µM]	-20.1%[138 µM]	-9.2%[87.6 µM]	-7.4%[70.6 µM]	-18.9%[172 µM]	i
O=C(NCc1ccccc1F)c1ccc2c(c1)CN(C1CCCC1)CCO2	22.3%	-23.5%	-6.8%	/	?	/
Cc1nn(-c2ccccc2)c2c1C(C(C)C)N(C1CCN(C(=O)C(C)(C)C)C1)C2=O (stereo not given)	/	?	/	/	89.1µM*	/
CCCN1CCC2(CCN([S+](=O)([O-])c3cccs3)CC2)Oc2ccccc21	?	?	?	-3.2%	44.7µM*	i
COc1ccc(Cl)cc1-c1ccc2c(c1)C(=O)N1C[C@@H](NS(=O)(=O)c3ccc(F)cc3)C[C@H]1C(=O)N2	?	?	?	-28.4%	35.5µM*	i
O=C([C@@H]1C[C@H](Oc2cccnc2)CN1)N1CCOCC1	3.8%	-15.0%	14.5%	-0.7%	-13.5%	i
COc1ccccc1-c1noc(-c2nc(-c3ccncc3)no2)n1	218.3%	4.5%	4.9%	-5.1%	-2.3%	i
Cc1cc(=O)n(CC(=O)Nc2ccc(C)c(Cl)c2)c(N2CCc3ccccc3C2)n1	16.6%	?	4.8%	-7.4%	?	i
O=C(NCc1cccnc1)c1cn2cc(-c3ccccc3)sc2n1	-1.0%[87.6 µM]	?	-24.2%[87.6 µM]	/	50.1µM*	/
CO[C@H]1C(=O)N(C)C2(CCN(C(=O)c3cccs3)CC2)[C@@H]1C(=O)N(C)c1ccccc1	/	?	/	/	-3.9%	/
CCCCCCCCCCCCc1ccc(S(=O)(=O)Nc2nncs2)cc1	55.3%	/	7.9%	/	/	/
